Bioassay records as filed in PubChem BioAssay.
Shown are actives, neighbours in structure and some others; about 0.9% of the full set was active somewhere.
CDC25B CDK2 inh = human CDC25B-CDK2/CyclinA binding inhibition; P30305+P24941; HTRF CDC25B-CDK2/CyclinA binding, anti-His/anti-Flag; active compounds read high; z-score (test concentration not listed); 94,000 compounds, 0.72% hits; in the data active = z-score above about 3.2
TAR Tat displ = HIV-1 TAR-Tat binding disruption | HIV-1 TAR RNA, Tat peptide displacement FRET; active compounds read high | z-score (concentration not given with the values) | 100,000 compounds, 0.6% hits | AID 1259389; active = z-score of 3 or more in at least 2 runs
Of the large screens only hits and unclear results are named; the others gave an inactive call.

CCN(CC)c1cc2c(cc1F)c(=O)c(S(=O)(=O)c1cc(C)ccc1C)cn2CC	none (no result: CDC25B CDK2 inh)
O=C(O)c1cccc(N2COc3ccc4cc(Br)ccc4c3C2)c1	none (no result: TAR Tat displ)
CCc1nn(CC(=O)O)c(=O)c2cc3cc(F)ccc3n12	none
O=C(COc1ccc(Br)cc1)Nc1nc2c(s1)CCCC2	none
O=C(O)CNc1cc(N2CCCC2)c2noc3c2c1C(=O)c1ccccc1-3	CDC25B CDK2 inh 5.47
O=C1CC(c2ccccc2Cl)C2=C(CC(c3ccccc3Cl)CC2=O)N1 (centres undefined)	TAR Tat displ 15
O=c1cc(CSc2nc3ccccc3s2)[nH]c2[nH]n(-c3ccccc3)c(=O)c12	TAR Tat displ 6.2
Cn1cc(NC(=O)NC2CCCCC2)c2ccccc2c1=O	CDC25B CDK2 inh 19
O=C(c1cccs1)N1CCN(CCOc2ccccc2)CC1	none (no result: TAR Tat displ)
O=C(CSc1nnc(-c2ccco2)c(-c2ccco2)n1)Nc1cnc2ccccc2c1	TAR Tat displ 25.5
O=C1NCCCC1c1n[nH]c(=S)n1Cc1ccccc1 (centres undefined)	none (no result: TAR Tat displ)
N#CC1=C2SCN(Cc3ccccc3)CN2C(=O)CC1c1cccc(Br)c1 (centres undefined)	none
Cc1ncc(COP(=O)(O)O)c(C=Nc2ccc3ccccc3c2)c1O	CDC25B CDK2 inh 13.9 (no result: TAR Tat displ)
COc1ccc(OC)c(NC(=O)NC(C)c2c(-n3cccc3)sc3c2CCCC3)c1 (centres undefined)	none
CC(=O)Nc1ccc(NC(=O)c2nccnc2C(=O)O)cn1	CDC25B CDK2 inh 11.4 (no result: TAR Tat displ)
COCCNc1cc(N2CCN(C)CC2)c2noc3c2c1C(=O)c1ccccc1-3	none
O=c1cc(-c2ccccc2)oc2cc(O)c(O)c(O)c12	TAR Tat displ 29 (no result: CDC25B CDK2 inh)
Cc1nnc2c(Nc3ccccc3Br)nc3ccccc3n12	none
Cc1occc1-c1nnc2sc(-c3ccc(-c4cccc(Cl)c4)o3)nn12	none
CCCc1nc(SCC(=O)Nc2nc3ccccc3s2)c2c(=O)n(C)c(=O)n(C)c2n1	none (no result: CDC25B CDK2 inh)
Cc1nn(C(C)C(=O)NCCc2c[nH]c3ccccc23)c(=O)c2c1sc1ccccc12 (centres undefined)	none
O=C(NC1CC1)c1ccc2c(c1)NC(=O)C1CCCCN21 (centres undefined)	none (no result: CDC25B CDK2 inh)
Cc1ccc(NC(=O)Nc2ccc3snnc3c2)cc1	none (no result: TAR Tat displ)
COc1ccc(-c2n[nH]c3c2C(c2ccc(OC)cc2)NC3=O)cc1 (centres undefined)	none (no result: CDC25B CDK2 inh)
COc1ccc(Oc2ccc([N+](=O)[O-])cc2-c2nc(-c3ccccn3)no2)cc1	none (no result: TAR Tat displ)
O=S(=O)(c1ccc2nc(NCC3CCN(Cc4ccc(Cl)cc4)CC3)ccc2c1)N1CCCC1	none (no result: CDC25B CDK2 inh)
CC1(C)CC(=O)c2c(oc3ccc(NS(=O)(=O)c4ccc(Br)cc4)cc23)C1	none
CCN1CCN(c2cc(NCC(=O)O)c3c4c(onc24)-c2ccccc2C3=O)CC1	none
CCN(c1ccccc1)S(=O)(=O)c1ccc2c(c1)NC(=O)CCS2	none (no result: CDC25B CDK2 inh)
CC1CCN(c2cc(NCCCC(=O)O)c3c4c(onc24)-c2ccccc2C3=O)CC1	none
CCOC(=O)N1CCN(S(=O)(=O)c2coc(C)c2C(=O)OC)CC1	none (no result: TAR Tat displ)
COc1ccc(Cl)cc1N(C)C(=O)c1noc2c1CSc1ccccc1-2	none
CCCSC1=C(C#N)C(c2ccc(O)c(OCC)c2)CC(=O)N1 (centres undefined)	none
Cc1cc(C)cc(NC(=O)CSc2nc(-c3ccc(Cl)cc3)nc3cc(=O)[nH]n23)c1	TAR Tat displ 22.9 (no result: CDC25B CDK2 inh)
COC(=O)c1ccc(Nc2nncc(=O)[nH]2)cc1	CDC25B CDK2 inh 6.3
O=C1CCSc2ccccc2N1Cc1ccccc1	none (no result: TAR Tat displ)
O=C(NCC1COc2ccccc2O1)Nc1ccc(Cl)cc1 (centres undefined)	none (no result: TAR Tat displ)
CCN(CC)c1ccc(NC(=O)CCc2c(C)nc3c4c(C)cc(C)nc4nn3c2C)c(C)c1	TAR Tat displ 6.36
Cn1c(Cn2c(=O)sc3ccccc32)nnc1SCC(=O)Nc1nccs1	none (no result: TAR Tat displ)
O=C(NCCC1=CCCCC1)c1noc2c1CSc1ccccc1-2	none
O=C(c1csc(S(=O)(=O)N2CCN(C(=O)c3ccco3)CC2)c1)N1CCCC1	none (no result: CDC25B CDK2 inh)
COc1ccc(Oc2nc(N3CCCC3)c(Cl)c3c2N(CC2CCCO2)CCS3(=O)=O)cc1 (centres undefined)	CDC25B CDK2 inh 9.36
COc1cc(C2CC(=O)N3CN(C4CCCCC4)CSC3=C2C#N)ccc1O (centres undefined)	CDC25B CDK2 inh 3.8
O=C(NCc1ccco1)c1ccc2nc(-c3cccs3)c(-c3cccs3)nc2c1	none (no result: CDC25B CDK2 inh)
CN(NC(=O)c1cccs1)c1ccc([N+](=O)[O-])cn1	none (no result: TAR Tat displ)
COc1ccc(CN2CSC3=C(C#N)C(c4ccc(Cl)cc4)CC(=O)N3C2)cc1 (centres undefined)	CDC25B CDK2 inh 3.8
Cc1ccc(Cl)cc1N1CCN(C2=NS(=O)(=O)c3ccccc3N2)CC1	none (no result: CDC25B CDK2 inh)
Oc1ccc2ncccc2c1C(Nc1ccccn1)c1cccc(Cl)c1 (centres undefined)	CDC25B CDK2 inh 14.7
COc1ccc2[nH]c(=O)cc(C(=O)O)c2c1	TAR Tat displ 12.6
CCC(C)NC(=O)C1=CC(c2ccc(F)cc2)=NS(=O)(=O)N1C (centres undefined)	TAR Tat displ 3.8
CN1C2=C(C(=O)CCC2)C(c2ccc(O)cc2)C2=C1CCCC2=O	none
O=C(Cc1ccccc1)N(c1ccc2oc(=O)sc2c1)S(=O)(=O)c1ccccc1	none
O=S(=O)(c1cccc(F)c1)N1CCN(Cc2ccc3c(c2)OCO3)CC1	none (no result: TAR Tat displ)
COc1ccc(-c2noc(-c3scc(-c4cccc(C)c4)c3-n3cccc3)n2)cc1OC	none
Cc1cccc(C(=O)N2c3ncnn3C3(CCCCC3)[C@@H]3CCCC[C@@H]32)c1	TAR Tat displ 9.19
Cc1cccc(OCc2cc(=O)n3nc(-c4ccco4)sc3n2)c1C	TAR Tat displ 35
CC(=O)Oc1ccc(C2Nc3ccc(C(=O)O)cc3C3C=CCC32)c(OC(C)=O)c1 (centres undefined)	CDC25B CDK2 inh 5.07 (no result: TAR Tat displ)
COC(=O)NC1c2ccccc2Oc2ccccc21	none
Fc1cccc(Oc2ncnc3c2oc2ccccc23)c1	none (no result: CDC25B CDK2 inh)
CCOC(=O)c1ccc2c(c1)[C@@H]1C=CC[C@@H]1[C@H](c1ccc(C(=O)O)cc1)N2	TAR Tat displ 8
COC(=O)c1cc(C(=O)Nc2cc(C(=O)OC)ccc2C(=O)OC)cc([N+](=O)[O-])c1	none (no result: TAR Tat displ)
O=[N+]([O-])c1cc(Cl)ccc1Sc1ccccc1NS(=O)(=O)c1ccc(F)cc1	none (no result: TAR Tat displ)
COc1ccc2c(C(=O)O)cc(=O)[nH]c2c1	none
CC1CCN(c2cc(C(=O)O)c3cc(N)ccc3n2)CC1	none (no result: CDC25B CDK2 inh)
O=C1c2ccccc2C(Nc2cccnc2)N1c1cccnc1 (centres undefined)	none
O=C(NC(NC(=S)Nc1ccccc1Br)C(Cl)(Cl)Cl)c1ccccc1 (centres undefined)	none (no result: TAR Tat displ)
CC(O)c1nc2ccccc2[nH]1 (centres undefined)	none (no result: TAR Tat displ)
COc1ccc2c(c1)[C@@H]1C=CC[C@@H]1[C@H](c1ccc(C(=O)O)cc1)N2	TAR Tat displ 14
CCc1ccc(-c2cc(C)no2)cc1S(=O)(=O)NC1CCCCC1	none (no result: CDC25B CDK2 inh)
O=C(Nc1nn2c(-c3ccco3)nnc2s1)c1cccc(F)c1	none
N#CC1=C2SCN(c3ccccc3F)CN2C(=O)CC1c1ccc(Br)cc1 (centres undefined)	none
CCCNC(=O)c1cc2oc3ccccc3c2n1C	none
COC(=O)C1=C(C(=O)OC)SC(=C2C(=S)C(C)(C)N3C(=O)C(=O)c4c(C)ccc2c43)S1	none
COc1ccc(C2CC(=O)N3CN(C)CSC3=C2C#N)c(OC)c1 (centres undefined)	CDC25B CDK2 inh 5.2
COc1cccc(N2CCN(S(=O)(=O)c3ccc(-c4n[nH]c(C)c4C)s3)CC2)c1	none (no result: CDC25B CDK2 inh)
